# Screen size: about 66,000 compounds; about 960 (1.5%) showed an effect of 50% or more. This excerpt belongs to a sample that is enriched for strong results.
# System: Trypanosoma brucei
# Assay: Trypanosoma brucei 72 hour study
# Assay type: functional, organism-based
# Parameters: scale not given: in the data most compounds retested in dose-response had high values
smiles,measurement,setting,value
CN1CCN(c2ccc(S(N)(=O)=O)cc2C#N)Cc2ccccc21,Percent Effect,"30.3 µM, […]",-63.54%
CC[C@H](C)Nc1ncc(-c2ccn(C3CCN(C(C)=O)CC3)n2)cn1,Percent Effect,"30.3 µM, […]",-5.339%
CC(=O)N1CCC(n2ccc(-c3cnc(N4CCOCC4)nc3)n2)CC1,Percent Effect,"30.3 µM, […]",26%
CC(=O)N1CCC(n2ccc(-c3cnc(NCC(C)C)nc3)n2)CC1,Percent Effect,"30.3 µM, […]",77.59%
CC(C)n1c(=O)nc2n1C(=O)N(c1ccc(Br)cc1)C2,Percent Effect,"30 µM, 30.03 µM",-31.4%
N#Cc1cccc(CN2C[C@H](NC(=O)C3CC3)[C@H]3OCCC[C@H]32)c1.O=C(O)C(F)(F)F,Percent Effect,"30.3 µM, […]",-35.12%
CC(=O)N1CCCC2(CCC(=O)N2Cc2cccnc2)C1.O=C(O)C(F)(F)F (stereo not drawn),Percent Effect,"30.3 µM, […]",1.324%
COCCCN1Cc2cccc(NC(=O)c3ccccc3Cl)c2C1,Percent Effect,"30 µM, 30.03 µM",7.9%
COCCCN1Cc2cccc(NC(=O)c3cc(F)cc(F)c3)c2C1,Percent Effect,"30 µM, 30.03 µM",34.67%
COCCCN1Cc2cccc(NC(=O)c3cc(F)ccc3F)c2C1,Percent Effect,"30 µM, 30.03 µM",52.37%
CN1CCN(C2COC3(CCN(Cc4cccs4)CC3)C2)CC1.O=C(O)C(F)(F)F.O=C(O)C(F)(F)F (stereo not drawn),Percent Effect,"30.3 µM, […]",-470.3%
Cc1nc[nH]c1CN1C[C@@H]2CC[C@H](C1)N(C(=O)CCc1cccnc1)C2,Percent Effect,"30 µM, 30.03 µM",-21.46%
Cc1nc(CN2CC3(CCN(c4cnccn4)C3)CC2=O)cs1.O=C(O)C(F)(F)F (stereo not drawn),Percent Effect,"30 µM, 30.03 µM",-45.32%
Cc1[nH]/c(=N\C(=O)c2csc(NC3CCCC3)n2)sc1C,Percent Effect,"30 µM, 30.03 µM",95.68%
Cc1cnc(NC(=O)c2csc(NC3CCCC3)n2)s1,Percent Effect,"30 µM, 30.03 µM",-9.891%
CCN(CC)C(=O)CCCNC(=O)c1csc(NC2CC2)n1,Percent Effect,"30 µM, 30.03 µM",-27.48%
CC(=O)Nc1nc(C(=O)N2CCCC(c3cc(C)[nH]n3)C2)cs1 (stereo not drawn),Percent Effect,"30 µM, 30.03 µM",16.48%
Cc1[nH]/c(=N\C(=O)c2csc(NC3CC3)n2)sc1C,Percent Effect,"30 µM, 30.03 µM",66.57%
CC(C)(C)[S+]([O-])CCNC(=O)c1csc(NC2CC2)n1 (stereo not drawn),Percent Effect,"30 µM, 30.03 µM",-59.41%
O=C(O)C(F)(F)F.c1csc(CN2CCC3(CCOCC3COCC3CC3)CC2)n1 (stereo not drawn),Percent Effect,"30.3 µM, […]",-46.34%
C=C(C)CN1CCC(NC(=O)Nc2ccc(F)c(C(=O)NC)c2)CC1,Percent Effect,"30.3 µM, […]",-0.7134%
CC[C@@H]1N(Cc2ccc(F)cc2)CCC[C@]12CCC(=O)N2C.O=C(O)C(F)(F)F,Percent Effect,"30.3 µM, […]",-14.8%
O=C(O)C(F)(F)F.O=C(c1ccco1)N1CCC2(CCCN(c3ncccn3)C2)C1 (stereo not drawn),Percent Effect,"30.3 µM, […]",-37.47%
CC(=O)Nc1nc2c(s1)C1(CCN(C)CC1)Nc1ccccc1S2,Percent Effect,"30.3 µM, […]",83.23%
CC(=O)Nc1nc2c(s1)C(C)(C)Nc1ccccc1S2,Percent Effect,"30.3 µM, […]",-17.63%
CC(=O)Nc1nc2c(s1)C1(CCCC1)Nc1ccccc1S2,Percent Effect,"30.3 µM, […]",-6.174%
O=c1c(CN2CCOCC2)coc(O)c1CN1CCOCC1,Percent Effect,"30 µM, 30.03 µM",-17.25%
CN1CCN(c2ncc3c(=O)n(-c4cccc(F)c4)c(=O)[nH]c3n2)CC1,Percent Effect,"30 µM, 30.03 µM",11.72%
Cl.NC(CC1CCCC1)c1ccccc1 (stereo not drawn),Percent Effect,"30 µM, 30.03 µM",-30.59%
NC(CC1CCCC1)c1ccc(Oc2ccccc2)cc1 (stereo not drawn),Percent Effect,"30 µM, 30.03 µM",101.8%
OC(CN1CCN(CC2CCCCC2)CC1)c1ccccc1 (stereo not drawn),Percent Effect,"30 µM, 30.03 µM",-15.73%
COc1ccc(CN(Cc2cnc(N)nc2)CC2CCCO2)c(OC)c1.O=C(O)CC(O)(CC(=O)O)C(=O)O (stereo not drawn),Percent Effect,"30.3 µM, […]",5.653%
Cc1nc2n(n1)CC(Nc1cc(C(F)(F)F)nc3ncnn13)CC2 (stereo not drawn),Percent Effect,"30 µM, 30.03 µM",53.11%
CCCc1cc(NC2CCc3nc(CC)nn3C2)n2ncnc2n1 (stereo not drawn),Percent Effect,"30 µM, 30.03 µM",-33.56%
CCc1nc2n(n1)CC(Nc1cc(C)nc3ncnn13)CC2 (stereo not drawn),Percent Effect,"30 µM, 30.03 µM",-89.04%
Cc1cc(NC2CCc3nc(C)nn3C2)n2ncnc2n1 (stereo not drawn),Percent Effect,"30 µM, 30.03 µM",-21.45%
CCCc1cc(NC2CCc3ncnn3C2)n2ncnc2n1 (stereo not drawn),Percent Effect,"30 µM, 30.03 µM",104.4%
CCCc1cc(NC2CCc3nc(C)nn3C2)n2ncnc2n1 (stereo not drawn),Percent Effect,"30 µM, 30.03 µM",-21.48%
O=C(NC1CC1)[C@H]1C[C@H]2OCC[C@H]2N(Cc2ccc3ccccc3n2)C1.O=C(O)C(F)(F)F.O=C(O)C(F)(F)F,Percent Effect,"30.3 µM, […]",-259.7%
COC(=O)CCN(C)Cc1cc(Br)cs1,Percent Effect,"30 µM, 30.03 µM",-12.73%
CCOCCC(=O)N1CCc2cccc(S(=O)(=O)N3CCOCC3)c2C1,Percent Effect,"30 µM, 30.03 µM",-15.51%
CS(=O)(=O)c1ccccc1NCc1ccc(Cn2ccnc2)cc1,Percent Effect,"30 µM, 30.03 µM",-15.33%
CN(Cc1ccccn1)C1CC2(CCN(Cc3cccnc3)CC2)C1.O=C(O)C(F)(F)F.O=C(O)C(F)(F)F.O=C(O)C(F)(F)F,Percent Effect,"30 µM, 30.03 µM",-16.66%
CCCNCc1ccc(OCc2ccc3c(c2)OCCO3)cc1.Cl,Percent Effect,"30 µM, 30.03 µM",56.18%
CNCc1ccc(OCc2ccc3c(c2)OCCO3)cc1.Cl,Percent Effect,"30 µM, 30.03 µM",-35.77%
CCNCc1ccc(OCc2ccc3c(c2)OCCO3)cc1.Cl,Percent Effect,"30 µM, 30.03 µM",-18.34%
Cc1c(C(=O)N2CCCC(n3cccn3)C2)nnn1-c1ccccc1 (stereo not drawn),Percent Effect,10 µM,-41.06%
same,Percent Effect,"30.3 µM, […]",-3.586%
CNC(=O)CN1CCCC12CCN(Cc1c[nH]cn1)CC2.O=C(O)C(F)(F)F.O=C(O)C(F)(F)F,Percent Effect,"30 µM, 30.03 µM",-41.63%
Cc1ccc(-c2ccc(CC3NCCN(C)C3=O)cc2)cc1.Cl (stereo not drawn),Percent Effect,"30.3 µM, […]",-13.76%
CC(C)CC(=O)N1CC(=O)c2sc(Nc3ccc(C#N)cc3)nc2C1,Percent Effect,"30.3 µM, […]",-13.31%
COCCN1CC[C@@H]2CN(Cc3nccn3C)C[C@@H]2C1.O=C(O)C(F)(F)F.O=C(O)C(F)(F)F,Percent Effect,"30 µM, 30.03 µM",27.97%
Cc1nn(C)c2ncnc(N3CCCC(C)(O)C3)c12 (stereo not drawn),Percent Effect,"30 µM, 30.03 µM",2.016%
CN1C[C@@H]2CC[C@H](CC1=O)N2C(=O)c1ccc(-c2ccccc2)[nH]c1=O,Percent Effect,"30.3 µM, […]",2.014%
COc1ccc(C)cc1CN(Cc1nc(C)c(C)o1)C1CCN(C)C1 (stereo not drawn),Percent Effect,"30 µM, 30.03 µM",82.74%
CN(C)[C@@H]1CN(C(=O)CCc2ccccc2)[C@@H]2CCCO[C@H]12.O=C(O)C(F)(F)F,Percent Effect,"30.3 µM, […]",-48.96%
Cl.O=S(=O)(N1CCCC1)N1C[C@@H](c2cccc(F)c2)[C@@H]2NCCCCC[C@H]21,Percent Effect,"30.3 µM, […]",-12.23%
Cc1ncc2c(n1)CN(Cc1cccc3c1OCCO3)CC2,Percent Effect,"30 µM, 30.03 µM",-9.069%
CN(CCc1ccccn1)C(=O)c1cccs1.Cl,Percent Effect,"30 µM, 30.03 µM",-41.89%
CN(Cc1ccncc1)C1COC2(CCN(Cc3ccsc3)CC2)C1.O=C(O)C(F)(F)F.O=C(O)C(F)(F)F.O=C(O)C(F)(F)F (stereo not drawn),Percent Effect,"30 µM, 30.03 µM",11.15%
CN(C)c1ccc(C(CNS(=O)(=O)c2cccs2)N2CCCC2)cc1 (stereo not drawn),Percent Effect,"30 µM, 30.03 µM",-11.49%
CCCN(CCC)c1ncc(S(=O)(=O)c2ccc(C)cc2)c(N)n1,Percent Effect,"30.3 µM, […]",0.2073%
CC(=O)NCC(=O)N1CCCC(C(=O)c2ccc(C(C)(C)C)cc2)C1 (stereo not drawn),Percent Effect,"30.3 µM, […]",-72.68%
O=C(NCCn1cccc1)C1CCCOC1 (stereo not drawn),Percent Effect,"30 µM, 30.03 µM",2.367%
Cc1nc(CN2CCCC(CCc3ccccc3C(F)(F)F)C2)no1 (stereo not drawn),Percent Effect,"30.3 µM, […]",87.44%
CN1CCCc2c1nc1c(c2N)CCCC1.O=C(O)C(=O)O,Percent Effect,"30.3 µM, […]",6.357%
COc1c(C)cnc(CN(C)C2CCOC3(CCOCC3)C2)c1C (stereo not drawn),Percent Effect,"30 µM, 30.03 µM",-25.65%
CC(=O)Nc1cc(CCC2CCN(C(=O)c3ccccn3)CC2)ccn1,Percent Effect,"30.3 µM, […]",-19.84%
Cc1ccc(NC(=O)c2cc(S(=O)(=O)N3CCCCC3)c[nH]2)cc1F,Percent Effect,"30 µM, 30.03 µM",-33.42%
CC(C)C(=O)N1CCC(n2nc(-c3ccco3)ccc2=O)CC1,Percent Effect,"30.3 µM, […]",-15.18%
CC(C)(C)c1cnc(CN2CCC(CN3CCOCC3)CC2)o1,Percent Effect,"30.3 µM, […]",1.879%
O=C(O)C(F)(F)F.O=C(O)C(F)(F)F.c1coc(CN2C[C@@H]3CN(Cc4ccoc4)CCO[C@@H]3C2)c1,Percent Effect,"30.3 µM, […]",-14.62%
CC(C)Oc1cc(N2C[C@@H](C)O[C@@H](C)C2)nc(N)n1,Percent Effect,"30.3 µM, […]",-11.25%
Cn1nc(C(=O)NCc2ccccn2)c2c1CCS(=O)(=O)C2,Percent Effect,"30 µM, 30.03 µM",63.28%
CCc1cc(=O)[nH]c(-n2nc(C3CC3)cc2NC(=O)C2CC2)n1,Percent Effect,"30 µM, 30.03 µM",97.36%
Cc1ccc(CN(CCCn2ccnc2)Cc2[nH]cnc2C)s1.O=C(O)CC(O)(CC(=O)O)C(=O)O,Percent Effect,"30.3 µM, […]",19.63%
CCN(CC)S(=O)(=O)c1ccc(CNC(=O)c2cc(C)on2)cc1,Percent Effect,"30.3 µM, […]",58.42%
CCNC(=O)CCc1c(C)nc2cc(O)nn2c1C,Percent Effect,"30 µM, 30.03 µM",30.72%
CC(C)c1ncc2c(n1)CN(Cc1cccc3c1OCCO3)CC2,Percent Effect,"30 µM, 30.03 µM",65.77%
CCCC(=O)N(CCCN1CCOCC1)c1nc2c(C)ccc(Cl)c2s1.Cl,Percent Effect,"30.3 µM, […]",71.42%
Oc1cc(CNCCCN2CCCC2)nc2ccc(F)cc12,Percent Effect,"30 µM, 30.03 µM",-52.8%
COc1c(C)cnc(CN(C)C2CCCCC2)c1C,Percent Effect,"30 µM, 30.03 µM",75.58%
CC(C)CC1CC(=O)Nc2c1cnn2Cc1ccco1 (stereo not drawn),Percent Effect,"30 µM, 30.03 µM",-10.02%
CO[C@@H]1CCN(Cc2cnn(C)c2)[C@@H]2CN(Cc3cccnc3)C[C@@H]21.O=C(O)C(F)(F)F.O=C(O)C(F)(F)F.O=C(O)C(F)(F)F,Percent Effect,"30 µM, 30.03 µM",-0.5656%
CC(=O)N1CCC(CCc2ccnc(Nc3ccccn3)c2)CC1,Percent Effect,"30.3 µM, […]",18.19%
NCC(c1ccccc1)N1CCc2sccc2C1 (stereo not drawn),Percent Effect,"30 µM, 30.03 µM",35.83%
O=C(O)C(F)(F)F.c1cncc(N2CCOCC3(CCCN(c4nncs4)C3)C2)c1 (stereo not drawn),Percent Effect,"30.3 µM, […]",1.277%
COc1ccc(N2CCN(C(=O)[C@H]3[C@@H]4CNC[C@@H]43)CC2(C)C)cc1,Percent Effect,"30 µM, 30.03 µM",-58.92%

# From ChEMBL document CHEMBL3988442, “University of Dundee, Small-Polar-MMV Screening Library” (2021)
